Compound activity (PubChem)
ULK1 inh: inhibitors of human ULK1 kinase; AlphaScreen Atg13 phosphorylation by ULK1, luminescence; inhibition, % at 5.96 µM; 30,000 compounds, 1.9% hits; AID 1259251; in the data active = inhibition above about 43%;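 note: 0% = median of compound wells and 100% = no enzyme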
ASK1 inh: human ASK1 kinase inhibition, primary screen. AlphaScreen MKK6 phosphorylation by ASK1, luminescence. 22,000 compounds, 0.99% hits. Q99683. inhibition, % at 7.44 µM; in the data active = inhibition above about 35%;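 note: 0% = median of compound wells and 100% = no enzyme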
An asterisk follows results filed as active; / = no result shown. Shown are actives, neighbours in structure and some others; about 2.5% of the full set was active somewhere.

SMILES | ULK1 inh | ASK1 inh
FC(F)(F)c1cccc(CNc2nc(Nc3nccc4ccccc34)nc3c2ncn3-c2ccccc2)c1 | -1 | -4
CC(C)n1cnc2c(N)nc(NCc3ccc4c(c3)OCO4)nc21 | 5 | 14
CCCNc1nc(Nc2ccc(-n3ccnc3)cc2)nc2nc[nH]c12 | 41 | -45
O=Cc1ccc(O)c(O)c1O | 89* | /
COc1cc(Nc2nc(Nc3cccc(N(C)C)c3)ncc2C)cc(OC)c1OC | 63* | 21
CCN(CC)C(=O)C1CCCN(c2nc3c(NC4CC4)ncnc3n2C(C)C)C1 (configuration not stated) | -12 | -9
Fc1cnc(Nc2ccc(N3CCOCC3)cc2)cc1-c1ccn(CCN2CCOCC2)n1 | -5 | -5
Cc1ncn(-c2ccc(Nc3nccc(-c4ccc(N5CCC(O)CC5)nc4)n3)cc2)n1 | 46* | 0
COc1cc(C)c(C)cc1S(=O)(=O)Nc1ccc(-c2ccc(N3CCCCC3)nn2)cc1 | -9 | /
OCC1CCCN1c1nc(Nc2ccc(N3CCOCC3)cc2)c2ncn(-c3ccccc3)c2n1 (configuration not stated) | 61* | -37
CCCNc1nc(-c2ccc(OC)cc2)nc2c1ncn2C(C)C | -2 | 3
CCOc1c(C)cnc2c1c(=O)n(CC(=O)Nc1ccc(Cl)cc1)c(=O)n2C | 0 | /
COc1cc(Nc2nc(Nc3ccc(N4CCOCC4)cc3)ncc2C)cc(OC)c1OC | 45* | 20
CC(C)(C)OC(=O)N1CCC[C@@H]1C(=O)NC1CCC(Nc2ccc3[nH]ncc3c2)CC1 (some centres not stated) | -3 | -1
CC(C)n1cnc2c(Nc3ccc(N4CCOCC4)cc3)nc(-c3ccc(C(N)=O)cc3)nc21 | 63* | 10
Cc1cncc2cccc(NC3CCCNC3)c12 (configuration not stated) | 72* | 12
O=C(CCl)Nc1ccc(CN2CCCC2)cc1 | 66* | /
Cn1c(Nc2ccc(-n3cc(CC(=O)NCCOc4ccccc4)c4ccccc43)nn2)nc2ccccc21 | -1 | 5
CC(C)N(CCNc1nc(Nc2cnccn2)nc2c1ncn2CCN1CCCC1=O)C(C)C | -3 | -8
C=CCn1c(=O)c(C(=O)Nc2nnc(CC(C)C)s2)c(O)c2ccccc21 | -10 | /
COc1ccc(CCNC(=O)c2cncc(-c3c(C)noc3C)c2)cc1 | 0 | 5
Oc1ccc(CCNc2nc(Nc3ccc4ncccc4c3)nc3nc[nH]c23)cc1 | 60* | -29
Cc1ncn(-c2ccc(Nc3nccc(-c4ccc(NS(C)(=O)=O)cc4)n3)cc2)n1 | 57* | 6
CC(C)n1cnc2c(Nc3ccc(N4CCOCC4)cc3)nc(Nc3ccccc3)nc21 | 56* | 15
CN(C)c1ccc(C(=C2C=CC(=[N+](C)C)C=C2)c2ccccc2)cc1 | 9 | /
SMILES | ULK1 inh | ASK1 inh
CCCNc1nc(Nc2cccc(N(C)C)c2)nc2cc(OC)c(OC)cc12 | 4 | 25
Fc1cc(-c2nc(Nc3cccc(CN4CCOCC4)c3)ncc2F)cc(N2CCOCC2)c1 | 45* | 10
N[C@@H](C(=O)NCc1nc(-c2ccncc2)n[nH]1)c1ccccc1 | 0 | 6
O=C(c1cc(O)c(O)c(O)c1)c1ccc(O)c(O)c1O | 83* | /
CC(=O)Nc1ccc(Nc2ccnc(Nc3ccc(C(F)(F)F)cc3)n2)cc1 | -11 | 29
Cc1cc(-c2nc(Nc3ccc(-n4cnc(N5CCOCC5)n4)cc3)ncc2Cl)no1 | 44* | -35
OCC1CCCN1c1nc(Nc2ccc(N3CCOCC3)cc2)c2ncn(C3CCCCC3)c2n1 (configuration not stated) | 53* | 30
CC(C)n1cnc2c(Nc3ccccc3)nc(N3CCN(c4ccccn4)CC3)nc21 | 16 | 32
Cn1cnc(-c2ccccc2Nc2nc(Nc3ccc(N4CCOCC4)cc3)ncc2Cl)n1 | -11 | 11
COCCNC(=O)c1ccc2cncc(-c3cc4ccccc4o3)c2n1 | 11 | /
Oc1ccc(CCNc2nc(-c3csc4ccccc34)nc3nc[nH]c23)cc1 | -50 | -18
c1cc(Nc2nc(NC3CC3)c3ncn(C4CCCCC4)c3n2)ncn1 | 44* | -40
CN(C)c1cccc(Nc2nc(NC3CCN(Cc4ccccc4)CC3)c3ncn(Cc4ccc(C(F)(F)F)cc4)c3n2)c1 | 44* | 34
c1cn(-c2ccc(Nc3nc(Nc4ccc(N5CCOCC5)cc4)c4ncn(-c5ccsc5)c4n3)cc2)cn1 | 46* | 21
Cc1ncn(-c2ccc(Nc3ncc4cccc(-c5cncc(C(=O)N6CCOCC6)c5)c4n3)cc2)n1 | 0 | 14
NC(=O)c1cnccc1Nc1ccnc(Nc2ccc(N3CCOCC3)cc2)c1 | 44* | 8
c1ccc(CN2CCC(Nc3ncnc4nc(Nc5ccncn5)[nH]c34)CC2)cc1 | 55* | 5
c1ccc(CN2CCC(Nc3ncnc4nc(Nc5cnccn5)[nH]c34)CC2)cc1 | 12 | -3
CCCCOc1ccc(/C=C2\SC(=S)N(C3CCS(=O)(=O)C3)C2=O)cc1OC (configuration not stated) | -2 | /
CN(C)c1cccc(Nc2cc(NCCc3ccc(O)cc3)ncn2)c1 | 10 | 21
Cn1c(Nc2nc(Nc3ccccc3)c3[nH]cnc3n2)nc2ccccc21 | -4 | 0
CNC(=O)c1cccc(Nc2cc(Nc3ccc(N4CCOCC4)cc3OC)ncc2C(F)(F)F)c1 | 18 | 21
CC(=O)c1cccc(-c2nc3ncnc(Nc4ccc(N5CCOCC5)cc4)c3[nH]2)c1 | 29 | 22
Cn1cc(-c2ccccc2NC(=O)C(C)(C)C)cn1 | -32 | /
Cc1cc(O)c2c(c1)Cc1cccc(O)c1C2=O | 44* | /
SMILES | ULK1 inh | ASK1 inh
O=C(Nc1ccc2c(c1)OCO2)c1ccnc(NCCN2CCOCC2)c1 | 0 | 9
O=C(c1ccc(-c2cnn(-c3ccc(Cl)cc3)c2)nc1)N1CCOCC1 | -5 | /
O=C(NC1CC1)c1ccc(-c2cncc(C(=O)NC3CCN(Cc4ccccc4)CC3)c2)cc1 | 3 | -3
Cn1cc(-c2ccc3cnc(Nc4ccc(C(=O)N5CCOCC5)cc4)nc3c2)cn1 | 73* | -3
c1cc(-n2cnc3c(Nc4ccc(N5CCOCC5)cc4)nc(Nc4ccc(N5CCOCC5)cc4)nc32)cs1 | 20 | 20
CN(C)c1cccc(Nc2nc3ncnc(NCCN4CCOCC4)c3[nH]2)c1 | 12 | 13
CCN(CC)CCNC(=O)c1ccc(Nc2cc(Nc3ccccc3C(=O)NC)c(C(F)(F)F)cn2)c(OC)c1 | 90* | 19
Cc1cnc(Nc2ccccc2)nc1NCCc1ccc(O)cc1 | -9 | -3
COc1ccc(CCNC(=O)c2cc(N3CCCC3CO)nc3ccccc23)cc1 (configuration not stated) | 9 | -8
CCCc1nc(C(C)(C)O)c(C(=O)OCc2oc(=O)oc2C)n1Cc1ccc(-c2ccccc2-c2nn[nH]n2)cc1 | -4 | /
CNC(=O)c1ccccc1Nc1cc(NC(=O)C(OC)c2ccccc2)ncc1C(F)(F)F (configuration not stated) | -10 | -16
CCOC(=O)c1cnc(Nc2ccc(C)cc2C)[nH]c1=O | -10 | /
c1cc(-c2ccc3nc(-c4ccc(N5CCOCC5)s4)[nH]c3c2)ccn1 | -4 | -2
